Test [1] has as its target Tyrosine-protein kinase SYK (Homo sapiens) (UniProt P43405). To be noted: at 10 µM.
The target in test [2] is T1, Mitogen-activated protein kinase kinase kinase 7 (Homo sapiens) (UniProt O43318).
T1 sequence (whole entry): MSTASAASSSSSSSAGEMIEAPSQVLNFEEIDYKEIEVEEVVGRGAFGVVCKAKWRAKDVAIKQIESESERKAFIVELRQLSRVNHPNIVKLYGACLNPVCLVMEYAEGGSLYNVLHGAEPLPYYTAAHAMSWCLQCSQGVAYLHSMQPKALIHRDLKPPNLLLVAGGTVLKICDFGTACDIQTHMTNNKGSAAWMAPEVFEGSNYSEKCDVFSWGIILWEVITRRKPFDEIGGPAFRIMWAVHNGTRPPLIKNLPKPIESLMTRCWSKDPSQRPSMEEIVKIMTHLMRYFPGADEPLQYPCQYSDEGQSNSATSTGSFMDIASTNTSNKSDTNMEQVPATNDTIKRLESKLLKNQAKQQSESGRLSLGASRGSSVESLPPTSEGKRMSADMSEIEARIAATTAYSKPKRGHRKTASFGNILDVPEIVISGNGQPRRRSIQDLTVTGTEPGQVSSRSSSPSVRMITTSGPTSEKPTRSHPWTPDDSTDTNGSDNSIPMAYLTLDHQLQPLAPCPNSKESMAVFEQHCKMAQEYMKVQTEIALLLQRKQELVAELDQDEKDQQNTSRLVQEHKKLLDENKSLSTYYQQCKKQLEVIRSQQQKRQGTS
The settings on record: at 1 µM.

Test [3] addresses T1, Mitogen-activated protein kinase kinase kinase 7 (Homo sapiens). The settings on record: at 10 µM.
Test [4] has as its target T2, Serine/threonine-protein kinase TAO1 (Homo sapiens) (UniProt Q7L7X3).
T2 sequence (whole entry): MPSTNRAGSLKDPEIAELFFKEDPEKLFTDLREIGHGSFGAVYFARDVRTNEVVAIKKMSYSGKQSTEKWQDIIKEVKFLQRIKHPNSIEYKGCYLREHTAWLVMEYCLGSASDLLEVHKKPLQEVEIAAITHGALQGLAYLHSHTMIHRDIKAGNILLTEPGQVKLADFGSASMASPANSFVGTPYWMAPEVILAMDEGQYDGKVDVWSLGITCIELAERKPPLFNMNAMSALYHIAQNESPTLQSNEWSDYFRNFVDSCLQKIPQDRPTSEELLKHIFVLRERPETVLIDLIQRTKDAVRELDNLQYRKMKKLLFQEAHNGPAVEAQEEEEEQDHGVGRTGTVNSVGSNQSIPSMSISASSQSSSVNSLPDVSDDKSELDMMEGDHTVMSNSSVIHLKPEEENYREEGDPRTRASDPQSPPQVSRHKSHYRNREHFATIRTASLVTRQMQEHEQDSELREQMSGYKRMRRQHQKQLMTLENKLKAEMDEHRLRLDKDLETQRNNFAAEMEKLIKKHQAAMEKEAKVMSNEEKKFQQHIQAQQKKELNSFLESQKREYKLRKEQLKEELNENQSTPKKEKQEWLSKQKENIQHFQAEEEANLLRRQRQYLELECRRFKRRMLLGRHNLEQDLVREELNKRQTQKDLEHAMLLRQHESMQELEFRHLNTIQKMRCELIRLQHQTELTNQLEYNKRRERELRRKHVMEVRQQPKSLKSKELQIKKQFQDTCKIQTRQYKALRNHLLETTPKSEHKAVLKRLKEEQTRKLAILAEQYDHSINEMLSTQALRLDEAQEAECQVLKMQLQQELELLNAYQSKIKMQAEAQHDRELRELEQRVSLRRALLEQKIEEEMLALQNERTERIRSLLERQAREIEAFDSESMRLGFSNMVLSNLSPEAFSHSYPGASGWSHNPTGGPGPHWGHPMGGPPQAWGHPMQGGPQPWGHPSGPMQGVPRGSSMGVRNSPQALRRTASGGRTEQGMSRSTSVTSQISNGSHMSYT
To be noted: at 10 µM.

The target in test [5] is T3, Serine/threonine-protein kinase TAO2 (Homo sapiens) (UniProt Q9UL54).
T3 sequence (whole entry): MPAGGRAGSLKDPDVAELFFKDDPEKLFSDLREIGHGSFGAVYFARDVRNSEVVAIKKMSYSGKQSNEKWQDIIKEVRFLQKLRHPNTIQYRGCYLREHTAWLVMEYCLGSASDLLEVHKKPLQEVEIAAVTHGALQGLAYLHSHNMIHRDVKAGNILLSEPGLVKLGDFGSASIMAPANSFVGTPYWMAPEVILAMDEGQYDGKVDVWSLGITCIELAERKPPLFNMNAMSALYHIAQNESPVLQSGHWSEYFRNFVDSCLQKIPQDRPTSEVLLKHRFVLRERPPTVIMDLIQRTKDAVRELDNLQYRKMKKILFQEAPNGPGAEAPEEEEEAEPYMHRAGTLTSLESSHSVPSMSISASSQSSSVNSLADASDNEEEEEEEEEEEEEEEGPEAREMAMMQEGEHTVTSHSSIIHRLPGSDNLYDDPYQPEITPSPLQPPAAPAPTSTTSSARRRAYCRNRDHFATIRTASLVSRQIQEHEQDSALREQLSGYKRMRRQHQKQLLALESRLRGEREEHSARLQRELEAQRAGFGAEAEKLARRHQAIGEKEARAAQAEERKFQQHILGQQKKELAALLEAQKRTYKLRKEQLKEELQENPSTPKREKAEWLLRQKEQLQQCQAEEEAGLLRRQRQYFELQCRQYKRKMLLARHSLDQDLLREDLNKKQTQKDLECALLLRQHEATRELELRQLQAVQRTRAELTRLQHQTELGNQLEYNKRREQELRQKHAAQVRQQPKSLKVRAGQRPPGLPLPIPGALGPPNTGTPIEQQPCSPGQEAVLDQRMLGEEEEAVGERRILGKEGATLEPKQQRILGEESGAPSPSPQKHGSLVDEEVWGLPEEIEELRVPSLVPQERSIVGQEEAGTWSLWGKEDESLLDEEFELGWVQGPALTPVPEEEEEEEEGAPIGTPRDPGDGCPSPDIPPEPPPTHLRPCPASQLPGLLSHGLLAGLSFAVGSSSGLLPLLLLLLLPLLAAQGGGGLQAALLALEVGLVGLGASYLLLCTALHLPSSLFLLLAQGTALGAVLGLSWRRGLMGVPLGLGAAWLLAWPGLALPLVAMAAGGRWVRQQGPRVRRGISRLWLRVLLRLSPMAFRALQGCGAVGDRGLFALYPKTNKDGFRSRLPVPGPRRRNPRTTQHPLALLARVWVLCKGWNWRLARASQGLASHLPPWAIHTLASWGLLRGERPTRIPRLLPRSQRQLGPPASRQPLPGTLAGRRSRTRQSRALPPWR
To be noted: at 1 µM.

Test [6] addresses T3, Serine/threonine-protein kinase TAO2 (Homo sapiens). To be noted: at 10 µM.
The target of test [7] is T4, Serine/threonine-protein kinase TAO3 (Homo sapiens) (UniProt Q9H2K8).
T4 sequence (whole entry): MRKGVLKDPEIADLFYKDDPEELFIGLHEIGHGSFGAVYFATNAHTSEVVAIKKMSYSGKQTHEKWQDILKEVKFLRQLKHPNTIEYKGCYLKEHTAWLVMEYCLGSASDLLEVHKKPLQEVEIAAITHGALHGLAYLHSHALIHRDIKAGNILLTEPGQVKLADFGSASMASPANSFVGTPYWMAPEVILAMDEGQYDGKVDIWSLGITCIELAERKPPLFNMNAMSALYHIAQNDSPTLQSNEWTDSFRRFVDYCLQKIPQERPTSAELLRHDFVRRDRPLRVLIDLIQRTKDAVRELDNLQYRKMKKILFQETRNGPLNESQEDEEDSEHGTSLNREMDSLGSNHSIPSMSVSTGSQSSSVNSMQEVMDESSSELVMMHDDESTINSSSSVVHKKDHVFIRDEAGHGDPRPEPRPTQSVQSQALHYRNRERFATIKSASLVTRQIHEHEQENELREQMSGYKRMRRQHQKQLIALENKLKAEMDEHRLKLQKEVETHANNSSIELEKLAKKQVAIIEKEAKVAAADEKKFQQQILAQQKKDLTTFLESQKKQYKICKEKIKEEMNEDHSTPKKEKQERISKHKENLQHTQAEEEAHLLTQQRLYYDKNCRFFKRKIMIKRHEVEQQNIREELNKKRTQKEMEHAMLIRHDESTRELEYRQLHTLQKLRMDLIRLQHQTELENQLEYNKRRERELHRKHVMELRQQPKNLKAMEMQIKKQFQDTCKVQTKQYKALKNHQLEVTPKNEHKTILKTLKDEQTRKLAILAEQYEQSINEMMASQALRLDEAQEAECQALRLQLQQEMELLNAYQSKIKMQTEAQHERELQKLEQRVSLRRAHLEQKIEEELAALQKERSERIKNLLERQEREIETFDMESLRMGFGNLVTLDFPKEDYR
To be noted: at 1 µM.

In test [8] the target is T4, Serine/threonine-protein kinase TAO3 (Homo sapiens). To be noted: at 10 µM.
For test [9], the target named is T5, Serine/threonine-protein kinase TBK1 (Homo sapiens) (UniProt Q9UHD2).
T5 sequence (whole entry): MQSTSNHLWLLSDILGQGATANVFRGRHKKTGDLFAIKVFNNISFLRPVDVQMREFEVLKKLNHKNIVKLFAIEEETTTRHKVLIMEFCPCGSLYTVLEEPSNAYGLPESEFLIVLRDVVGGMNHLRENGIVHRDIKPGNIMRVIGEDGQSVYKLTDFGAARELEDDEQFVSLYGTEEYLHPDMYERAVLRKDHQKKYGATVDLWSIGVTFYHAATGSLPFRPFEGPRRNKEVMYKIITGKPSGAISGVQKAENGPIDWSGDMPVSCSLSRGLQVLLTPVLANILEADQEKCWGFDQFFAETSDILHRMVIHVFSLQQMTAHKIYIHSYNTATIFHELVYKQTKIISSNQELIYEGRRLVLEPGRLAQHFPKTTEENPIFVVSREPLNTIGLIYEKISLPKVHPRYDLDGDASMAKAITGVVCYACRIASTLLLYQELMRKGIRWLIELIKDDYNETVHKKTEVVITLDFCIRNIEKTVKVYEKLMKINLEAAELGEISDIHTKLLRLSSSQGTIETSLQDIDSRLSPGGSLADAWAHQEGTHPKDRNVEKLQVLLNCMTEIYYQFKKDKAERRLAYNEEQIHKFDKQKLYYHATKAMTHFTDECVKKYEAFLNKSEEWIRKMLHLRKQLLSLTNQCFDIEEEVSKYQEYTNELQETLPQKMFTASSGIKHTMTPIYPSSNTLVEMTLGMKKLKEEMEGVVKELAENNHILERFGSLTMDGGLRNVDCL
The settings on record: at 1 µM.

The target in test [10] is T2, Serine/threonine-protein kinase TAO1 (Homo sapiens). The settings on record: at 1 µM.

With `O=c1cc(N2CCNCC2)oc2c(-c3ccccc3)cccc12`, the residual activity in test [1] is 92%; in [2] it was 95%; in test [3], 83%; in test [4] it was 85%; in [5] it was 105%; in test [6] it was 96%. In addition, the residual activity was 98% in test [7], 92% in test [8] and 72% in test [9].
Take `O=C(c1cc2cc(O)ccc2[nH]1)c1cc2cc(O)ccc2[nH]1`: the residual activity in test [1] is 46%; in [2] it was 62%; in test [3], 23%; in test [10] it was 70%; in test [4], 28%; in test [5], 80%. Also, the residual activity in [6] is 32%; in test [7] it was 66%; in [8] it was 22%; in [9], 16%.
With `O=C1NC(=O)C(c2c[nH]c3ccccc23)=C1c1c[nH]c2ccccc12`, the residual activity amounted to 82% in test [1]; 75% in test [3]; 82% in [5]; 35% in test [6]; 69% in test [7]; 26% in [8]. In addition, the residual activity in test [9] is 70%.
Take `CSc1nc(-c2ccc(F)cc2)c(-c2ccnc(NC(C)c3ccccc3)c2)[nH]1` (centres undefined): the residual activity in test [1] was 75%; in test [2] it was 101%; in test [3], 93%; in [10], 102%; in test [4], 83%; in test [6], 83%. In addition, the residual activity in test [8] is 91%; in [9] it was 102%.
Turning to `c1ccc(-c2cnc(Nc3ccc(OCCN4CCCC4)cc3)s2)cc1`, the residual activity in [1] is 72%; in test [3] it was 74%; in test [10], 82%; in [4], 28%; in [5], 81%; in [6], 21%. Besides, the values for the residual activity in [7], in [8] and in test [9] were 82%, 27% and 70%, respectively.
As to `O=C(c1ccccc1)c1ccc(N2CCOCC2)cc1O`, the residual activity in test [1] was 93%; in [2] it was 100%; in [3], 95%; in test [4], 91%; in [8], 92%; in test [9], 91%.

Values taken from ChEMBL document CHEMBL2218924, “A broad activity screen in support of a chemogenomic map for kinase signalling research and drug discovery” (Biochem J, 2013).
